Here are results for seven molecules from PubChem BioAssay (EPA / NIEHS).

A short description of assay [1]: ATG_E_Box_CIS: Attagene CIS-FACTORIAL HepG2 Assay for human Enhancer Box (E-box) (AID 2282936). Conditions: HepG2 E-box cis-reporter transcription, actives raise or lower the signal. In a few lines:
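DMSO served as negative control and baseline for bidirectional fitting. Human hepatoma HepG2 cells, transiently transfected with cis-reporter constructs, were dosed 24 h; reporter mRNA read by RT-PCR and capillary electrophoresis.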

Assay [2] can be described thus: ATG_M_61_CIS: Attagene CIS-FACTORIAL HepG2 Assay for M61 Transcription Factor (Internal Marker) (AID 2282937). The note with it: HepG2 Attagene CIS-FACTORIAL M61 internal marker reporter; actives raise or lower the signal. In a few lines:
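Background-control endpoint: HepG2 cells with cis-regulated reporter constructs, 24 h exposure, reporter mRNA detected via fluorescent primer extension and capillary electrophoresis; values from bidirectional fitting with DMSO baseline.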

The nature of assay [3]: ATG_EGR_CIS: Attagene CIS-FACTORIAL HepG2 Assay for human Early Growth Response 1 (EGR1) (AID 2282938). Conditions: HepG2 Attagene CIS-FACTORIAL EGR reporter mRNA; actives raise or lower the signal. The gist of the method: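 Endpoint derived by bidirectional fitting versus DMSO vehicle. Method: cis-promoter reporter units transfected into HepG2, 24 h dosing, RNA isolation, RT-PCR with 6-FAM primer extension and HpaI digestion, then capillary electrophoresis fluorescence detection.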

Assay [4] can be described thus: ATG_M_19_CIS: Attagene CIS-FACTORIAL HepG2 Assay for M19 Transcription Factor (Internal Marker) (AID 2282939). The note with it: HepG2 Attagene CIS-FACTORIAL M19 internal marker reporter; actives raise or lower the signal. In a few lines: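 HepG2 cells transiently transfected with cis-regulated multiplexed reporter units, dosed 24 h. Reporter mRNA quantified by RT-PCR and capillary electrophoresis; internal background marker fitted bidirectionally versus DMSO.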

A short description of assay [5]: ATG_ERE_CIS: Attagene CIS-FACTORIAL HepG2 Assay for Estrogen Response Element (ERE) (AID 2282940). The note with it: HepG2 ERE cis-reporter, Attagene RNA transcript; actives raise or lower the signal. The gist of the method:
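HepG2 cells transiently transfected with multiplexed cis-element reporter units, measuring endogenous transcription factor activity; ERE reporter mRNA quantified after 24 h exposure by RT-PCR, fluorescent labelling, HpaI digestion and capillary electrophoresis. Bidirectional change versus DMSO.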

Assay [6] in a line: ATG_Ets_CIS: Attagene CIS-FACTORIAL HepG2 Assay for human Erythroblast Transformation Specific (ETS) (AID 2282941). Conditions: HepG2 ETS cis-reporter transcription, actives raise or lower the signal. In a few lines:
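After transient cis-reporter transfection, HepG2 cells receive test chemical for 24 h. Reporter mRNA levels, measured by RT-PCR and capillary electrophoresis fluorescence, are analysed bidirectionally relative to the DMSO baseline.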

For assay [7], the target named is Hepatocyte nuclear factor 3-beta (Homo sapiens) (UniProt Q9Y261). Kind of assay: ATG_FoxA2_CIS: Attagene CIS-FACTORIAL HepG2 Assay for human Forkhead box A2 (FOXA2) (AID 2282942). The note with it: HepG2 cis-reporter transcription factor activity, 24 h; actives raise or lower the signal. In a few lines: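 Measured: reporter mRNA induction or loss in HepG2 transiently carrying multiple cis-regulated reporter units, 24 h after dosing. Quantified by RT-PCR plus capillary electrophoresis, normalised to DMSO.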

Assay [8] in a line: ATG_FoxO_CIS: Attagene CIS-FACTORIAL HepG2 Assay for human Forkhead box O (FoxO) (AID 2282943). The note with it: HepG2 Attagene cis-reporter, FoxO element, mRNA; actives raise or lower the signal. The gist of the method:
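Endogenous transcription factor activity read from multiplexed cis-promoter reporter transcripts in transiently transfected HepG2, 24 h after dosing. Reporter RNA measured via RT-PCR plus capillary electrophoresis of FAM-labeled products; gain or loss relative to DMSO.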

The nature of assay [9]: ATG_GATA_CIS: Attagene CIS-FACTORIAL HepG2 Assay for human GATA Binding Protein (AID 2282944). Conditions: HepG2 GATA cis-element reporter, Attagene multiplex mRNA; actives raise or lower the signal. The gist of the method:
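HepG2 cells transiently transfected with multiplexed cis-element reporter units measure endogenous GATA activity; after 24 h compound exposure, reporter mRNA quantified by RT-PCR and capillary electrophoresis. Changes fitted in both directions vs DMSO.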

Assay [10] can be described thus: ATG_GLI_CIS: Attagene CIS-FACTORIAL HepG2 Assay for human Zinc Finger Protein GLI1 (AID 2282945). Conditions: HepG2, Attagene cis-factorial reporter mRNA, GLI element; actives raise or lower the signal. In a few lines: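 Bidirectional curve fits relative to DMSO, using reporter mRNA levels from RT-PCR plus capillary electrophoresis. Cells were HepG2 transiently carrying cis-regulated reporter constructs, harvested 24 h after dosing.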

Assay [11] can be described thus: ATG_GRE_CIS: Attagene CIS-FACTORIAL HepG2 Assay for human Glucocorticoid Response Elements (GRE) (AID 2282947). Conditions: HepG2 GRE cis-reporter, Attagene multiplex mRNA; actives raise or lower the signal. In a few lines: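 Assay uses human hepatoma HepG2 cells transfected with cis-promoter reporter units, exposed 24 h. mRNA from reporters detected by RT-PCR plus capillary electrophoresis; DMSO serves as negative control and baseline.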

Assay [12] is described as follows: ATG_ISRE_CIS: Attagene CIS-FACTORIAL HepG2 Assay for human Interferon Regulatory Factor 1 (IRF1) binding to an Interferon-Stimulated Response Element (ISRE) (AID 2282948). Conditions: HepG2 ISRE cis-reporter (Attagene), mRNA transcription readout; actives raise or lower the signal. In a few lines:
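Quantitation relies on labelled RT-PCR fragments separated by capillary electrophoresis. Human HepG2 cells bearing cis-promoter reporter constructs were treated 24 h; DMSO served as baseline for bidirectional fitting.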

Assay [13] in a line: ATG_M_32_CIS: Attagene CIS-FACTORIAL HepG2 Assay for M32 Transcription Factor (Internal Marker) (AID 2282949).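 Further: background control marker of the multiplexed CIS panel rather than a real target.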 The note with it: HepG2 Attagene cis-factorial M32 reporter, mRNA; actives raise or lower the signal. The gist of the method:
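Following 24 h chemical exposure of HepG2 cells transiently expressing cis-promoter reporter constructs, reporter transcript levels were determined by RT-PCR with fluorescent labelling and capillary electrophoresis, then fitted bidirectionally against DMSO.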

The nature of assay [14]: ATG_M_06_CIS: Attagene CIS-FACTORIAL HepG2 Assay for M06 Transcription Factor (Internal Marker) (AID 2282950). The note with it: HepG2 Attagene CIS-FACTORIAL M06 internal marker reporter; actives raise or lower the signal. In a few lines: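 Internal background marker within multiplexed cis-reporter HepG2 system. Cells transiently transfected, dosed 24 h; reporter mRNA measured by RT-PCR, HpaI digestion and capillary electrophoresis. Bidirectional fit relative to DMSO.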

The target of assay [15] is Hypoxia-inducible factor 1-alpha (Homo sapiens) (UniProt Q16665). As to the kind of experiment: ATG_HIF1a_CIS: Attagene CIS-FACTORIAL HepG2 Assay for human Hypoxia Inducible Factor 1 (HIF1A) (AID 2282951). The note with it: HepG2 Attagene cis-factorial HIF1a reporter transcription; actives raise or lower the signal. The gist of the method:
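Dosed 24 h, transfected HepG2 cells yielded total RNA whose reporter transcripts were RT-PCR-amplified and sized by capillary electrophoresis using fluorescent labelling; DMSO defined baseline, with gain and loss of signal both fitted.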

Assay [16] addresses Hepatocyte nuclear factor 6 (Homo sapiens) (UniProt Q9UBC0). As to the kind of experiment: ATG_HNF6_CIS: Attagene CIS-FACTORIAL HepG2 Assay for human Hepatocyte Nuclear Factor 6 (HNF6) (AID 2282952). The note with it: HepG2 Attagene cis-factorial HNF6 reporter transcription; actives raise or lower the signal. In a few lines: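 Transiently transfected HepG2 cells expressing cis-regulated reporter transcription units were exposed to chemical for 24 h in a 24-well format. Reporter transcript abundance was determined by fluorescence capillary electrophoresis.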

For assay [17], the target named is Heat shock factor protein 1 (Homo sapiens) (UniProt Q00613). As to the kind of experiment: ATG_HSE_CIS: Attagene CIS-FACTORIAL HepG2 Assay for human Heat Shock Transcription Factor 1 (HSE) (AID 2282953). The note with it: HepG2 HSE cis-reporter, Attagene RNA transcription; actives raise or lower the signal. In a few lines: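 HepG2 cells transfected with cis-promoter reporter units sensing endogenous transcription factor activity; reporter mRNA quantified 24 h post-dose by RT-PCR and capillary electrophoresis of 6-FAM-labelled products. Bidirectional fitting against DMSO.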

The nature of assay [18]: ATG_MRE_CIS: Attagene CIS-FACTORIAL HepG2 Assay for human Metal Responsive Element (MRE) (AID 2282954). Conditions: HepG2 MRE cis-reporter transcription, Attagene multiplex; actives raise or lower the signal. In a few lines:
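After a 24 h chemical exposure, transiently transfected HepG2 cells yield RNA whose reporter sequences are amplified, FAM-labelled and sized by capillary electrophoresis. Curves are fitted bidirectionally relative to DMSO.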

The nature of assay [19]: ATG_PBREM_CIS: Attagene CIS-FACTORIAL HepG2 Assay for human Phenobarbital-responsive Enhancer Module (PBREM) (AID 2282955). The note with it: HepG2 PBREM cis-reporter, Attagene multiplexed transcription; actives raise or lower the signal. The gist of the method:
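Transfected liver-derived HepG2 cells exposed 24 h; PBREM reporter transcript quantified via RT-PCR and capillary electrophoresis, with activity in either direction referenced to DMSO.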

The term AC50 denotes the concentration at which the activity in the assay is half-maximal.

SMILES strings stand for the structures. Activity calls are given as the source filed them. How the source made its calls: active means hit-call score of the fitted dose curve at least 0.9, where 1 is the maximum; inactive means score below 0.9.

Hepatocyte nuclear factor 6 (Homo sapiens), sequence (Q9UBC0 whole entry, looked up): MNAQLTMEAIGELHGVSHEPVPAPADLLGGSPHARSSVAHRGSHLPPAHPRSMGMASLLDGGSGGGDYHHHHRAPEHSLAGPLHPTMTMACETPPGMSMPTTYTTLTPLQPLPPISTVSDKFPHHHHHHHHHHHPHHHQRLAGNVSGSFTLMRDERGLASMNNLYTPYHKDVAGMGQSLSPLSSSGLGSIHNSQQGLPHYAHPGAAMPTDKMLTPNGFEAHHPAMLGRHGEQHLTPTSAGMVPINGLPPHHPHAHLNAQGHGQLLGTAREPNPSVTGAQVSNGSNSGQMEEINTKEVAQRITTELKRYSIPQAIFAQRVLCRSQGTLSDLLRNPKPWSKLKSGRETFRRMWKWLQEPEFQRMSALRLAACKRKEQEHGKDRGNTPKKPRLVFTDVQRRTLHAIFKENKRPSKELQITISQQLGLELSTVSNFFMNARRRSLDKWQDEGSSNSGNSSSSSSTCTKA
Hepatocyte nuclear factor 3-beta (Homo sapiens), sequence (Q9Y261 whole entry, looked up): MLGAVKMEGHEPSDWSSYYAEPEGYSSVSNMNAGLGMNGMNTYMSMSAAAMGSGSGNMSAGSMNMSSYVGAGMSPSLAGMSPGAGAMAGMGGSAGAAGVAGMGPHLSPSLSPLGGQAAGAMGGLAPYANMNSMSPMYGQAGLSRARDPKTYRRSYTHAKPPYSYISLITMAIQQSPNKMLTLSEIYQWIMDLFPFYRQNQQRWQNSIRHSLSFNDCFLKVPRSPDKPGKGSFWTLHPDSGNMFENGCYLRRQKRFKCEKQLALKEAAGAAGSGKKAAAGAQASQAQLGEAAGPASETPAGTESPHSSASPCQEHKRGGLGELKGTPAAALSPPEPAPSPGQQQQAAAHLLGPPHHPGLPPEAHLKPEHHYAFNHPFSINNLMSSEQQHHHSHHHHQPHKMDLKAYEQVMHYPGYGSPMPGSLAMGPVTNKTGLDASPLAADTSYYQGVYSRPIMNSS
Hypoxia-inducible factor 1-alpha (Homo sapiens), sequence (Q16665 whole entry, looked up): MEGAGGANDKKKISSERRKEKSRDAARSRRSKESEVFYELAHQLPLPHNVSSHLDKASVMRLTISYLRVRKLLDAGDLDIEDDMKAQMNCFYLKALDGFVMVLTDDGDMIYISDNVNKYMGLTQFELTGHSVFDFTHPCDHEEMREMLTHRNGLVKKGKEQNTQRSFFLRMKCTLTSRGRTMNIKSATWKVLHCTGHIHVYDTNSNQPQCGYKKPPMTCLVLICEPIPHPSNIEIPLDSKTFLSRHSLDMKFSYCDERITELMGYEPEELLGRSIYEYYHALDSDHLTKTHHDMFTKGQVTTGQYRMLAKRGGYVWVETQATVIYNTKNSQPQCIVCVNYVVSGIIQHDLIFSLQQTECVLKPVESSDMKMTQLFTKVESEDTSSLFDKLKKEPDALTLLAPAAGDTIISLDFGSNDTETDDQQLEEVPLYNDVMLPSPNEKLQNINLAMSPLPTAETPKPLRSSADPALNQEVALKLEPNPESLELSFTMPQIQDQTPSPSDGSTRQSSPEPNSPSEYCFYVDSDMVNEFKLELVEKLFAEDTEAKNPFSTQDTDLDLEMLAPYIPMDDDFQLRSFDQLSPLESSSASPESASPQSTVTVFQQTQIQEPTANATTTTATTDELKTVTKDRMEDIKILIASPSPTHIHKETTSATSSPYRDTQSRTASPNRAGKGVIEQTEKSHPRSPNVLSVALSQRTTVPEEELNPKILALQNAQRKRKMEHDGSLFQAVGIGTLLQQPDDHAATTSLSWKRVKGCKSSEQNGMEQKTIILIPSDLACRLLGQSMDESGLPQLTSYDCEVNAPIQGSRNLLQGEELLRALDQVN
Heat shock factor protein 1 (Homo sapiens), sequence (Q00613 whole entry, looked up): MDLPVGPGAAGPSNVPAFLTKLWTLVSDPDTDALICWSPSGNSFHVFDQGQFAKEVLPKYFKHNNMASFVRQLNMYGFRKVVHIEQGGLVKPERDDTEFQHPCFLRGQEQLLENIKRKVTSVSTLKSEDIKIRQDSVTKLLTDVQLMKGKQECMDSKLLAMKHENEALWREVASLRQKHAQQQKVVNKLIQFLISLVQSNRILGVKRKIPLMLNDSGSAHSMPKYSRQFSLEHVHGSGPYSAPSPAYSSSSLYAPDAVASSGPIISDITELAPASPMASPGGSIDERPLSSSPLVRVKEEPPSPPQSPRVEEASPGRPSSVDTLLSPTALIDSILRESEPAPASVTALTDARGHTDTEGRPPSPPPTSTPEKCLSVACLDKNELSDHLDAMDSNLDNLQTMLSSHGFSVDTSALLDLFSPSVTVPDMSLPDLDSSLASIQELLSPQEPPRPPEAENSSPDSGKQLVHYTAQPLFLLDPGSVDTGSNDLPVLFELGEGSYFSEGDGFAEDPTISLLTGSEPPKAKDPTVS

Take `O=c1c2ccccc2nnn1CCl`: the outcome in [1], in [2], in [3], in assay [4], in [5] and in [6] was inactive. In addition, the molecule was called inactive in assay [7], in assay [8], in assay [9], in assay [10], in [11] and in assay [12]. The result in assay [13], in assay [14], in assay [15], in assay [16], in [17] and in assay [18] was inactive.
As for `NC(=O)C1CO1` (stereo not given), the result in [1], in assay [2], in assay [3], in assay [4], in assay [5] and in [6] was inactive. Moreover, the result in assay [7], in [8], in [9], in assay [10], in [11] and in assay [12] was inactive. Further, the molecule was classed as inactive in assay [13], in assay [14], in [15], in [16], in assay [17] and in [18].
As for `CCOC(=O)CC(C(C)=O)C(C)=O`, the result in [1], in assay [2], in assay [3], in assay [4], in assay [5] and in [6] was inactive. Also, the molecule was called inactive in [7], in assay [8], in assay [9], in [10], in assay [11] and in assay [12]. The result in assay [13], in assay [14], in assay [15], in [16], in assay [17] and in assay [18] was inactive.
With `OCCNCc1ccccc1`, the result in assay [1], in assay [2], in [3], in assay [4], in assay [5] and in assay [6] was inactive. For the same molecule, the result in assay [7], in [8], in assay [9], in assay [10], in assay [11] and in assay [12] was inactive. The molecule was called inactive in assay [13], in [14], in assay [15], in assay [16], in assay [17] and in assay [18]. For the same molecule, the result in [19] was inactive.
`O=C(c1ccccc1)C1CCC1`: the outcome in assay [1], in assay [2], in assay [3], in assay [4], in [5] and in assay [6] was inactive. Moreover, the result in assay [7], in assay [8], in assay [9], in assay [10], in [11] and in [12] was inactive. The result in assay [13], in assay [14], in [15], in assay [16], in assay [17] and in [18] was inactive. For the same molecule, the result in assay [19] was inactive.
Regarding `Cc1ccc(C(C)c2ccc(C)c(C)c2)cc1C`, the result in assay [1], in assay [2], in assay [3], in [4], in assay [5] and in assay [6] was inactive. The result in assay [7], in assay [8], in [9], in assay [12], in assay [13] and in [14] was inactive. The molecule was classed as inactive in [16] and in assay [19]. Further, the AC50 in [10] is 146 µM (active); in [11], 24.8 µM (active); in assay [15], 26.1 µM (active); in assay [17], 100 µM (active); in [18] it was 181 µM (active).
`CCOCC(=O)O`: the result in assay [1], in assay [2], in assay [3], in [4], in assay [5] and in assay [6] was inactive. For the same molecule, the result in [7], in assay [8], in [9], in assay [10], in assay [11] and in [12] was inactive. In addition, the molecule was classed as inactive in assay [13], in assay [14], in assay [15], in [16], in assay [17] and in [18]. In [19], the outcome was inactive.
